Assay outcomes (PubChem BioAssay)
Rows were chosen to be rich in hits. Some 8.7% of all compounds tested hit in one or more screens of this group.
Vaccinia Venus = inhibitors of vaccinia virus (Venus reporter). AID 720580. hit rate 0.46% among 330,000. Potency, µM (series often up to 36.5 µM), hits mostly inhibitors. Vaccinia virus Venus reporter expression, fluorescence; calls by dose curve; tested in A549 cells; also: nearly all actives have a fitted effect of over 30% in size
AMA1 RON2 block = inhibitors of Plasmodium falciparum AMA1-RON2 interaction. Potency, µM (series often up to 58.2 µM), most hits filed as inhibitors. AlphaScreen AMA1-biotinylated RON2 peptide binding. hit rate 0.2% among 360,000. AID 720542; also: nearly all actives have a fitted effect of over 45% in size
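AMA1 (3D7) with his tag at 25 nM final met compounds first, then biotinylated RON2 peptide at 25 nM; detection used donor plus acceptor beads, 10 µg/mL apiece, read by AlphaScreen after 30 min at room temperature.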
Pf growth 96h = P. falciparum growth inhibition at 96 hours. Potency, µM (highest dose often 28.7 µM), usual class: inhibitors. hit rate 6.9% among 320,000. AID 504834. P. falciparum luciferase reporter growth, 96 h
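Readout is luminescence from an integrated firefly luciferase in P. falciparum. Red cells, 2% hematocrit and 0.05% parasitemia final, were cultured with compound through two parasite generations (96 hours) at 37 C, 5% CO2.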
Pf growth 48h = P. falciparum growth inhibition at 48 hours (one generation). P. falciparum luciferase growth in erythrocytes, 48 h. Potency, µM (top dose mostly 28.7 µM), most hits filed as inhibitors. hit rate 5.9% among 310,000. AID 504832
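Luciferase-expressing parasites in RBCs, 2% Hct / 0.1% parasitemia final; RPMI 1640 + 0.5% Albumax; 37 C, 5% CO2, one generation; luminescence read-out, lower signal = inhibition.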
VACV mCherry inh = inhibitors of vaccinia virus infection (mCherry reporter signal). hit rate 0.63% among 310,000. Vaccinia virus mCherry reporter infection, fluorescence. Potency, µM (titrated, usually from 36.5 µM), hits mostly inhibitors; calls by dose curve; tested in A549 cells; also: nearly all actives have a fitted effect of over 35% in size
A number is an active result; 0 = inactive; ? = inconclusive; - = not tested or not shown; ! = a repeat was not active; [ ] = another dose, or the depositor's remark. Unless noted, calls follow the shape of the dose curve; as a rule, active = well fitted curve in the direction sought with a large enough effect; inconclusive = small, poorly fitted or top-dose-only effect, or another doubt; inactive = no such curve, though single readings can be large; an effect the other way counts as inactive or inconclusive.

SMILES	Vaccinia Venus	AMA1 RON2 block	Pf growth 96h	Pf growth 48h	VACV mCherry inh
CCC12CN3CC(C)(CN(C1)C3c1c(C)[nH]c3ccccc13)C2=O (stereo unspecified)	0	-	-	-	0
N#Cc1ccccc1OCC(=O)Nc1cccc(S(=O)(=O)N2CCCC2)c1	-	0	?	?	-
COc1ccccc1-c1noc(-c2ccc(NC3CCCC3)c([N+](=O)[O-])c2)n1	0	-	-	-	0
C/C(=N\Nc1cccc(Cl)c1)C1(C)N(O)C(C)(C)C(c2ccco2)=[N+]1[O-] (stereo unspecified)	-	0	?	7.4µM	-
COc1cccc(CNC(=O)c2ccc3c(c2)nc2n3CCOC2)c1OC	0	-	-	-	0
Cc1ccc(C(=O)N2CCC3(CC2)Oc2ccc(Cl)cc2C(=O)C32CC(c3cccnc3)=NO2)s1 (stereo unspecified)	?	0	13µM	?	0
CCC(=O)N1CCc2cc(Br)cc(S(=O)(=O)CCC(=O)NCc3ccccc3)c21	0	-	-	-	0
CCc1ccc2nc(SCC(=O)N3CC(=O)Nc4ccccc43)c(C#N)cc2c1	?	0	12µM	0	?
CN(C)c1ccc(NC(=O)c2cccc(C(=O)Nc3ccc(N(C)C)cc3)n2)cc1	0	10µM	8.3µM	?	0
Cc1cc(N)n(-c2ccc(C(=O)O)cc2)n1	0	0	?	0	0
COc1ccc(C(=O)Nc2ccc(Cl)c(S(=O)(=O)N3CCOCC3)c2)cc1	0	0	-	-	0
CC(C)(C)c1ccc(C(O)CCCN2CCC(C(O)(c3ccccc3)c3ccccc3)CC2)cc1 (stereo unspecified)	11µM	0	12µM	?	13µM
N=C1/C(=C\c2ccc(OC(=O)c3ccc(F)cc3)cc2)C(=O)N=C2SC(N3CCOCC3)=NN12	-	0	1.7µM	0	-
Cc1onc(-c2ccc(Cl)cc2Cl)c1-c1csc(N/N=C/c2ccccc2)n1	0	0	?	3.7µM	0
COc1ccc(OCC(=O)Nc2ccc(C(=O)OCc3cc(=O)n4nc(C)sc4n3)cc2)cc1	0	-	-	-	0
CCn1cc(S(=O)(=O)c2cccc(Cl)c2)c(=O)c2cc(F)c(N3CCN(C)CC3)cc21	0	-	-	-	0
COc1ccc2c(c1)c1c(c(=O)n(-c3ccc(F)c(Cl)c3)c(=O)n1CC(=O)N1CCCC1)n2C	0	-	-	-	0
COc1ccc(C2CC(=O)C3=C(C2)Nc2ccccc2NC3c2coc3ccccc3c2=O)cc1OC (stereo unspecified)	0	0	0	7.4µM	0
O=C(O)c1ccccc1N/N=C/c1c(Sc2nnnn2-c2ccccc2)nc2ccccn2c1=O	-	0	0.586µM	?	-
Cc1nc(SCC(=O)c2ccccc2)c(C#N)c(-c2ccco2)c1C(=O)NCc1ccco1	0	0	?	9.28µM	-
CC[n+]1c(/C=C/N(C)c2ccccc2)sc2ccc(Cl)cc21	0	0	0.13µM	0.1µM	0
CCOC(=O)c1cnc2c(OC)cccc2c1NCc1cccnc1	-	0	0	0	-
CCCC1(CCC)C(=O)NC(=NCc2ccccc2)NC1=O	16µM	0	0	0	?
O=Nc1ccc(O)c2ncccc12	-	0	3.29µM	1.47µM	-
O=C(CSc1ccc2nc(-c3ccccc3)cn2n1)NCC1CCCO1 (stereo unspecified)	-	0	5.2µM	0	-
SMILES	Vaccinia Venus	AMA1 RON2 block	Pf growth 96h	Pf growth 48h	VACV mCherry inh
CCOC(=O)Cc1c(C)nc2c(C#N)c[nH]n2c1=O	0	0	0	0	0
CCCc1cc(C(=O)N2CCN(C(c3ccccc3)c3ccccc3)CC2)no1	0	0	?	12µM	0
c1ccc(CNC2=NCCS2)cc1	0	0	-	0	-
CCCOC(=O)Nc1nc2ccccc2o1	-	0	0	0	-
CCn1c(SCC(=O)OC)nc2sc3c(c2c1=O)CCC3	0	0	0	0	0
C=CCN(CC=C)S(=O)(=O)c1ccc(NC(=S)NC(=O)c2ccc(-c3ccccc3)cc2)cc1	?	0	-	1.47µM	-
CCCC(C)NC(=O)c1ccc2[nH]c3c(c2c1)CC(C)CC3 (stereo unspecified)	0	0	3.3µM	4.7µM	-
CC(=O)c1ccc2c(c1)C1C(Cl)C(Sc3ccccc3[N+](=O)[O-])CC1C(C(=O)O)N2 (stereo unspecified)	0	0	2.6µM	0	0
Cc1c(Cc2ccccc2)c(=O)oc2cc(OC(C)C(=O)NCC3CCC(C(=O)O)CC3)c(Cl)cc12 (stereo unspecified)	0	0	10µM	0	0
COCC(=O)Nc1cc(C(=O)N2CCSCC2)cc2nc(-c3ccccc3)n(C)c12	0	-	-	-	0
Cc1oc(-c2cccc(Cl)c2)nc1CN1CCC(C(=O)N2CCN(c3ccccc3F)CC2)CC1	15.8µM	0	0	?	?
CCN(CC)CCNc1ccnc2cc(Cl)ccc12	-	0	0	0.074µM	-
Cc1ccc2nc(C)cc(Nc3ccc([N+](=O)[O-])cc3)c2c1	0	0	?	0.738µM	0
Cc1nc(-c2ccccc2)sc1CCNS(=O)(=O)c1ccccc1	0	-	-	-	0
COc1ccccc1N(C(=O)c1snc(C(N)=O)c1N)C(C(=O)NC1CCCC1)c1ccc(N(C)C)cc1 (stereo unspecified)	0	0	0	13µM	0
CC(=O)Nc1ccc(Oc2nc(-c3ccccn3)nc3ccccc23)cc1	?	0	12µM	?	0
Cc1c(NC(=O)c2ccc(-c3ccc(F)cc3)o2)cccc1-c1nc2ncccc2o1	0	-	-	-	0
Cc1ccc(CNC(=O)C2CCCN(S(=O)(=O)c3ccc4c(ccn4C)c3)C2)cc1 (stereo unspecified)	0	-	-	-	0
O=C(Nc1ccsc1C(=O)NC1CC1)c1ccccc1	-	0	0	0	-
COc1ccc(/C=C(\C#N)c2nc3ccccc3c(=O)[nH]2)cc1OC	0	-	-	-	0
COCCn1c(SCC(=O)N2CCc3ccccc3C2)nc2cc(Cl)ccc2c1=O	0	0	9.28µM	?	0
CCN(C(=O)c1cn(-c2ccc(OC)cc2)c(=O)c2ccccc12)c1cccc(Cl)c1	0	-	-	-	0
CCn1c(=O)cc(OCC(=O)NCc2ccc(F)cc2Cl)c2ccccc21	0	-	-	-	0
CCOCCCNC(=O)C(NC(=O)CNC(C)=O)c1ccc(C)cc1 (stereo unspecified)	-	0	9.28µM	0	-
O=C(CCN1CCN2CCCC2C1)N1c2ccccc2Sc2ccc(Cl)cc21 (stereo unspecified)	-	0	10.7µM!	?	-
N#Cc1ccc(NCC(=O)Nc2ccc(S(=O)(=O)N3CCCCC3)cc2)cc1	-	0	?	9.3µM	-
CCc1cc(=O)oc2cc(C)cc(OCC(=O)NCCc3c[nH]c4ccccc34)c12	0	0	2.6µM	1.9µM	0
CN1C2C=C3C(C#N)=C(N)C(C#N)(C#N)[C@@H](c4cccc(F)c4)[C@@H]3C1CC2 (stereo partly specified)	?	0	0.66µM	?	-
